Molecular target: C2orf76
Test: pooled miR-30 sensor sort-seq; sequence = guide strand
Details: shRNA
Note: reference of the scale not given here.

| Sequence | sensor-assay potency score (higher = more potent) |
| --- | --- |
| TTTCACTGGCGATTCCAGCTGC | 0.205 |
| TCTTCTTTCAGCAGGAGTCTTT | -0.508 |
| TTTCAGAGTGCTGTCTTCTTTC | 0.204 |
| TTTGTAGTTCTTATAATCTTCT | -0.217 |
| TTGTCTTTGATTTATGTGCTTG | -0.405 |
| TATAATTTCTGAATGGTGGTGG | 1.01 |
| TTTGTCTTTGATTTATGTGCTT | -0.117 |
| TAAAGGGATATCTTGCTTTAGA | -0.915 |
| TTCGTCATCTTCCAAACTCAAC | -1.74 |
| TATCTTGCTTTAGAAATACGAT | -1.11 |
| TGTAGTTCTTATAATCTTCTTC | 0.298 |

Molecular target: C2orf79
Test: as above
Details: shRNA

| Sequence | sensor-assay potency score (higher = more potent) |
| --- | --- |
| TTCGTAACACCAAGTATTGTAC | -0.56 |
| TATTGTACCAGGACCTGCGGCT | -0.203 |
| TCTTCTGTTGCAGGGTCTCGGC | -1.21 |
| TACAAGTGGCGATATTCTCTGG | -0.432 |
| TTAGGGTGGTCTCATCTGGGGC | -1.64 |
| TAGATCCTTTCGTAACACCAAG | -1.46 |
| TTCTGTTGCAGGGTCTCGGCCA | -0.447 |
| TAACACCAAGTATTGTACCAGG | -0.742 |
| TTGTGATAGATCCTTTCGTAAC | -1.71 |
| TTGCTCAAGCCACAGCATGTGG | -1.1 |
| TTTAGGGTGGTCTCATCTGGGG | -0.919 |
| TTTCGTAACACCAAGTATTGTA | 0.279 |

From the OligoGym collection
